# Laboratory results taken from ChEMBL document CHEMBL1961873, “Compounds: GSK PKIS; Assays: Nanosyn kinase panel” (2012).
# Assays:
# [1] = biological target: Serine/threonine-protein kinase MARK2 (Homo sapiens) (UniProt Q7KZI7); settings: at 1 µM
# [2] = biological target: PAS domain-containing serine/threonine-protein kinase (Homo sapiens) (UniProt Q96RG2); settings: at 0.1 µM
# [3] = biological target: PAS domain-containing serine/threonine-protein kinase (Homo sapiens) (UniProt Q96RG2); settings: at 1 µM
# [4] = biological target: Phosphorylase b kinase gamma catalytic chain, skeletal muscle/heart isoform (Homo sapiens) (UniProt Q16816); settings: at 0.1 µM
# Chain of Phosphorylase b kinase gamma catalytic chain, skeletal muscle/heart isoform (Homo sapiens) (Q16816 whole entry, looked up, canonical isoform): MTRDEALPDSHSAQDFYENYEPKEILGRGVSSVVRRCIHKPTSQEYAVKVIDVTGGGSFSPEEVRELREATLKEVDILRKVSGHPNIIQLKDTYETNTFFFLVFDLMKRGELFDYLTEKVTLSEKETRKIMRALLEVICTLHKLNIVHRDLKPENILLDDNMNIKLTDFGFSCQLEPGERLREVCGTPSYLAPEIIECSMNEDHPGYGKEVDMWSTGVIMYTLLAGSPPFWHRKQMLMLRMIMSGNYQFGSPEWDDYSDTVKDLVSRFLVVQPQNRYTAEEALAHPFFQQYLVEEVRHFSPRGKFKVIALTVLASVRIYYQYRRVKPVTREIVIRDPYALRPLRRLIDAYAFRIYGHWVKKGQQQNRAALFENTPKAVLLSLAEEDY
# [5] = biological target: Phosphorylase b kinase gamma catalytic chain, skeletal muscle/heart isoform (Homo sapiens) (UniProt Q16816); settings: at 1 µM
# [6] = biological target: T1, Phosphorylase b kinase gamma catalytic chain, liver/testis isoform (Homo sapiens) (UniProt P15735); settings: at 0.1 µM
# T1 sequence (whole entry): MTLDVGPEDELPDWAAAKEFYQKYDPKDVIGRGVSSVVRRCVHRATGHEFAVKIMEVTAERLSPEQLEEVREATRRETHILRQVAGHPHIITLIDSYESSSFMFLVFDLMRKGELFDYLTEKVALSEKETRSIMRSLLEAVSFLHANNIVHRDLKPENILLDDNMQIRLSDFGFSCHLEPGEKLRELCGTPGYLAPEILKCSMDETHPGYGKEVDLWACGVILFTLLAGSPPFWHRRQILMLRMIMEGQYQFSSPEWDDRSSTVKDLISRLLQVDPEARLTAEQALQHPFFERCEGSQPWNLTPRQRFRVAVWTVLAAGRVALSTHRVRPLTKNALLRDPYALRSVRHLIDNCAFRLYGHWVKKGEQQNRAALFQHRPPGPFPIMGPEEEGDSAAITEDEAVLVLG
# [7] = biological target: T1, Phosphorylase b kinase gamma catalytic chain, liver/testis isoform (Homo sapiens); settings: at 1 µM
# [8] = biological target: Serine/threonine-protein kinase pim-1 (Homo sapiens) (UniProt P11309); settings: at 0.1 µM
# Chain of Serine/threonine-protein kinase pim-1 (Homo sapiens) (P11309 whole entry, looked up): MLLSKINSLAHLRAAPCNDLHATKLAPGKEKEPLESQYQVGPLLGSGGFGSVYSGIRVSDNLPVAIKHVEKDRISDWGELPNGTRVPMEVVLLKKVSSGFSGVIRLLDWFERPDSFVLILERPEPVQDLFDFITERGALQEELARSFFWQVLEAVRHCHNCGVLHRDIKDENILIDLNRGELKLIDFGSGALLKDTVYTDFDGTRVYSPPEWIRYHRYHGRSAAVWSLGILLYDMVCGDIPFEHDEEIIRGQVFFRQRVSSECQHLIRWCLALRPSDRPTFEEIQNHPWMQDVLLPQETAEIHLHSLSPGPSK
# [9] = biological target: Serine/threonine-protein kinase pim-1 (Homo sapiens) (UniProt P11309); settings: at 1 µM
# [10] = biological target: Serine/threonine-protein kinase pim-2 (Homo sapiens) (UniProt Q9P1W9); settings: at 0.1 µM
# Chain of Serine/threonine-protein kinase pim-2 (Homo sapiens) (Q9P1W9 whole entry, looked up): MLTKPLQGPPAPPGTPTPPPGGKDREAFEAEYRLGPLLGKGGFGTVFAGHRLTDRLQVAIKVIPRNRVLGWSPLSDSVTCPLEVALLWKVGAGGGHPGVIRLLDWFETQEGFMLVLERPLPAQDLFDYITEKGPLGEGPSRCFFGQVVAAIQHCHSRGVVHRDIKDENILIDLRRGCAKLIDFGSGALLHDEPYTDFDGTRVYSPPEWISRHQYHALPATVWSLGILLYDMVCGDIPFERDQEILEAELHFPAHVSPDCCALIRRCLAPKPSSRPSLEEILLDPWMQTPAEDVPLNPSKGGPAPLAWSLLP
# [11] = biological target: Serine/threonine-protein kinase pim-2 (Homo sapiens) (UniProt Q9P1W9); settings: at 1 µM
# [12] = biological target: Serine/threonine-protein kinase pim-3 (Homo sapiens) (UniProt Q86V86); settings: at 0.1 µM
# [13] = biological target: Serine/threonine-protein kinase pim-3 (Homo sapiens) (UniProt Q86V86); settings: at 1 µM
# [14] = biological target: T2, MAP kinase-activated protein kinase 5 (Homo sapiens) (UniProt Q8IW41); settings: at 0.1 µM
# T2 sequence (whole entry): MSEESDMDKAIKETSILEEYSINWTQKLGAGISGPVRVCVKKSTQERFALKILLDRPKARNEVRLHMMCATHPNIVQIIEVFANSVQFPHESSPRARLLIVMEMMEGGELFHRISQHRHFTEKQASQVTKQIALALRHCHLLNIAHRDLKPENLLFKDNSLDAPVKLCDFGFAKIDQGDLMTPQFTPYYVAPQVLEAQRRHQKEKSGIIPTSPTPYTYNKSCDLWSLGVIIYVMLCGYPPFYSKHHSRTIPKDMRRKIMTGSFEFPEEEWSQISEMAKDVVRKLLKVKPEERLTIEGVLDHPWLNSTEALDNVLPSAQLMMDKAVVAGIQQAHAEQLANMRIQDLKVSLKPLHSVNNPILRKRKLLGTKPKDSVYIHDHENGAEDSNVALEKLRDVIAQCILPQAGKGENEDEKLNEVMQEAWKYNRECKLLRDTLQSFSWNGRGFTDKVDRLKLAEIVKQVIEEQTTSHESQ
# [15] = biological target: T2, MAP kinase-activated protein kinase 5 (Homo sapiens); settings: at 1 µM
# [16] = biological target: Serine/threonine-protein kinase SIK1 (Homo sapiens) (UniProt P57059); settings: at 0.1 µM
# [17] = biological target: Serine/threonine-protein kinase SIK1 (Homo sapiens) (UniProt P57059); settings: at 1 µM
# [18] = biological target: Serine/threonine-protein kinase SIK2 (Homo sapiens) (UniProt Q9H0K1); settings: at 0.1 µM
# Chain of Serine/threonine-protein kinase SIK2 (Homo sapiens) (Q9H0K1 whole entry, looked up): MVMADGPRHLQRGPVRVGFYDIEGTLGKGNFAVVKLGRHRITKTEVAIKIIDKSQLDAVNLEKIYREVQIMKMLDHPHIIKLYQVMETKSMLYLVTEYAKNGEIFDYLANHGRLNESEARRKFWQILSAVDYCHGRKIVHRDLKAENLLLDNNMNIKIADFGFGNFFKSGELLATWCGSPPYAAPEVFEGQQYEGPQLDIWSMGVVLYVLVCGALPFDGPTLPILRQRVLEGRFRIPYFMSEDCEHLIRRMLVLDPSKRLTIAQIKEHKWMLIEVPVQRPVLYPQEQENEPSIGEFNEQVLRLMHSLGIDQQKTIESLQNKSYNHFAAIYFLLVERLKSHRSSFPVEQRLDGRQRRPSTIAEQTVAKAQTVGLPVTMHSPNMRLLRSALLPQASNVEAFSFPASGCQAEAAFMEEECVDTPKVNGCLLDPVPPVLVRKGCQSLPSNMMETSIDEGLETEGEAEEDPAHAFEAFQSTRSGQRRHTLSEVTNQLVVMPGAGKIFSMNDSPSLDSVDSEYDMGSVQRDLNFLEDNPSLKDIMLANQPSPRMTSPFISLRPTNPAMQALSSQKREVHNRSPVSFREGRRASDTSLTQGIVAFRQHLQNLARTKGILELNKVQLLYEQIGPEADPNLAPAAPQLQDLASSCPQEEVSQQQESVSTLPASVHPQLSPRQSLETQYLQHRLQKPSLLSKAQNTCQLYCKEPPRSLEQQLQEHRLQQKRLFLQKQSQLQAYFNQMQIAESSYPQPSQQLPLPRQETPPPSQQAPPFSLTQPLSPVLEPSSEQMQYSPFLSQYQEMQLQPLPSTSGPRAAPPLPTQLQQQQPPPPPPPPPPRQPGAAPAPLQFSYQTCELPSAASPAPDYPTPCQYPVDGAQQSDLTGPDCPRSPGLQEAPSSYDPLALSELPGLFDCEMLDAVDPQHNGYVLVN
# [19] = biological target: Serine/threonine-protein kinase SIK2 (Homo sapiens) (UniProt Q9H0K1); settings: at 1 µM
# [20] = biological target: T3, Serine/threonine-protein kinase TBK1 (Homo sapiens) (UniProt Q9UHD2); settings: at 0.1 µM;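 also: values are the mean TBK1 inhibition, taken from the GSK PKIS screening data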
# T3 sequence (whole entry): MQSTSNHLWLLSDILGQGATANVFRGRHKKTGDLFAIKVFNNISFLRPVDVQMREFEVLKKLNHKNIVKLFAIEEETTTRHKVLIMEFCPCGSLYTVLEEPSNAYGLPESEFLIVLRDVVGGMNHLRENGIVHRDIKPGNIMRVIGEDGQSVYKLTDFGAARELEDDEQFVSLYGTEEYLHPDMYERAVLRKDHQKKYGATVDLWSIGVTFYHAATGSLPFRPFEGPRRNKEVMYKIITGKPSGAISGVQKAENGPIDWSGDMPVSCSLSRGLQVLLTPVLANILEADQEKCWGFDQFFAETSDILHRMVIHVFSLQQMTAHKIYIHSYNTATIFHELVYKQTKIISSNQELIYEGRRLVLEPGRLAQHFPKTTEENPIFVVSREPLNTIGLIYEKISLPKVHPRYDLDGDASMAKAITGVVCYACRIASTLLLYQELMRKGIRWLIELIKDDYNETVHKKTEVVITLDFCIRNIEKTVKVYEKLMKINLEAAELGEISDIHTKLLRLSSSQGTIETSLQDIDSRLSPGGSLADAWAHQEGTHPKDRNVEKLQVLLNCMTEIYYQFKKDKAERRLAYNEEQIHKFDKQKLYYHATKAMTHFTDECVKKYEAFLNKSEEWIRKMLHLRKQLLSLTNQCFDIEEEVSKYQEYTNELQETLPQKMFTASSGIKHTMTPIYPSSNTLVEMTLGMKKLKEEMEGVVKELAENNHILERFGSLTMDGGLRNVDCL
# Chain of Serine/threonine-protein kinase MARK2 (Homo sapiens) (Q7KZI7 whole entry, the tested form may be a part): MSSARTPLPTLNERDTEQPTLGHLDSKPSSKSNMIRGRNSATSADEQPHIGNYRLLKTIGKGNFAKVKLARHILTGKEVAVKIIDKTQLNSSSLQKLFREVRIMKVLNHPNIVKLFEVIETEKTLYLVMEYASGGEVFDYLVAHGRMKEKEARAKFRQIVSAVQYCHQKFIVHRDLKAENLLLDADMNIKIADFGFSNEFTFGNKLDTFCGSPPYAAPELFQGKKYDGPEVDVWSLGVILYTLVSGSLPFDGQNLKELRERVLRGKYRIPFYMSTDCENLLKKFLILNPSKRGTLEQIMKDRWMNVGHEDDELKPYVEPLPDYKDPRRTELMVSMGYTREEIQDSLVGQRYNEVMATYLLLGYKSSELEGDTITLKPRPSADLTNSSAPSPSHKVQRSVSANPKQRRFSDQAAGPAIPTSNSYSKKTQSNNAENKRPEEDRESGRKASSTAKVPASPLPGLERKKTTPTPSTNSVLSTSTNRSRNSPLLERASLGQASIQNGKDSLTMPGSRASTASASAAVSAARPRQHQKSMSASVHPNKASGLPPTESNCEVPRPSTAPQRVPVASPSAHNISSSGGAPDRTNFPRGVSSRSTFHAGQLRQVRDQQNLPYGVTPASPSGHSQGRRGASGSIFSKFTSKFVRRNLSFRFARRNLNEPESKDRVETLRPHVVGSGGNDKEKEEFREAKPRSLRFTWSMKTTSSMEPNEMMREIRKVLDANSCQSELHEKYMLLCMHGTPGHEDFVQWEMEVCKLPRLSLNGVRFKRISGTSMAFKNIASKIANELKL
# Chain of PAS domain-containing serine/threonine-protein kinase (Homo sapiens) (Q96RG2 whole entry, the tested form may be a part, canonical isoform): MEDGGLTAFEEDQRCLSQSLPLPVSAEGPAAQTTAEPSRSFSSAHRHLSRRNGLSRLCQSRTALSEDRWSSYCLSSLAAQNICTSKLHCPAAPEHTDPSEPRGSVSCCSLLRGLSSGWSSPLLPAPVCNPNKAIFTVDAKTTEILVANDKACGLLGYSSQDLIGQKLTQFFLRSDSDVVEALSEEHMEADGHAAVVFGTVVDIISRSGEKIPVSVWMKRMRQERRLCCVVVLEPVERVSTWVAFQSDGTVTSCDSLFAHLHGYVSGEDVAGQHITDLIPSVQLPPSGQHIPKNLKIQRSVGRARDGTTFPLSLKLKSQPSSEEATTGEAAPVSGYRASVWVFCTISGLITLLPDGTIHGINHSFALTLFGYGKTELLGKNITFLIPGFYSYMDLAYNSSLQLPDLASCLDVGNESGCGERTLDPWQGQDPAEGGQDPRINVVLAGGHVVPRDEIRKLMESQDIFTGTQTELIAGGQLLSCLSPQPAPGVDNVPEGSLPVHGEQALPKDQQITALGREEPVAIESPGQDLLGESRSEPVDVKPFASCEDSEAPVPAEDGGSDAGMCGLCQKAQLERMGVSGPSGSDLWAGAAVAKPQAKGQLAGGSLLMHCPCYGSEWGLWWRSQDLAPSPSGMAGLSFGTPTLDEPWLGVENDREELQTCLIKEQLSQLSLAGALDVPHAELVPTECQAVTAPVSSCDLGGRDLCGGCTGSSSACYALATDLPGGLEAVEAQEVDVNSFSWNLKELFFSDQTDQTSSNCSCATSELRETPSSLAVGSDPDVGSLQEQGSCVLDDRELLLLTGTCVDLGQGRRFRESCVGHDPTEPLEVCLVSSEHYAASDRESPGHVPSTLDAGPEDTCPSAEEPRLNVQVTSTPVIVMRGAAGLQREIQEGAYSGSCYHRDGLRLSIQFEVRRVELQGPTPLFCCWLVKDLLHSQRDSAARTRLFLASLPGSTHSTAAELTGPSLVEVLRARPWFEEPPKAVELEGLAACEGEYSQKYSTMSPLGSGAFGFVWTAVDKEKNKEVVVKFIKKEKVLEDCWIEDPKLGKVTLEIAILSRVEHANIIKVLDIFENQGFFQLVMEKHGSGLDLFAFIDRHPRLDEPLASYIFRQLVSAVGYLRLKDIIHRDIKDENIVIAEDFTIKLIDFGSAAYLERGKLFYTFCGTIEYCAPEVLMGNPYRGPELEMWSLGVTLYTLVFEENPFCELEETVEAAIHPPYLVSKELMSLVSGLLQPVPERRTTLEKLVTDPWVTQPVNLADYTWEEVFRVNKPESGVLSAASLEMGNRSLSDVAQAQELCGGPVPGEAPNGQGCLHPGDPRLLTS
SMILES,inhibition [1] [%],inhibition [2] [%],inhibition [3] [%],inhibition [4] [%],inhibition [5] [%],inhibition [6] [%],inhibition [7] [%],inhibition [8] [%],inhibition [9] [%],inhibition [10] [%],inhibition [11] [%],inhibition [12] [%],inhibition [13] [%],inhibition [14] [%],inhibition [15] [%],inhibition [16] [%],inhibition [17] [%],inhibition [18] [%],inhibition [19] [%],inhibition [20] [%]
CN(C)CCCNc1nccc(-c2c(-c3ccc(F)cc3)nn3cc(C(F)(F)F)ccc23)n1,2.71,0.83,-0.37,-0.27,2.68,2.52,0.17,0.62,1.32,-3.76,-3.32,-0.45,-0.57,0.44,-0.97,3.07,7.21,-1,6.81,0.75
COc1cc(Nc2ncc3c(C)nc(-c4cccc(C(F)(F)F)c4)n3n2)cc(OC)c1OC,3.54,-0.04,0.78,5.08,11.8,4.94,6.94,0.28,2,0.34,3.02,3.42,6.73,1.19,2.92,3.9,15.9,10.9,13.5,1.64
CCc1cccc(CC)c1/C=C/c1cncc(C(=O)NC)c1,1.59,0.55,-0.71,0.98,3.16,3.56,0.53,1.04,1.26,-0.07,-0.07,-0.9,-2.15,0.86,-0.1,0.91,6.26,1.69,-1.33,0.14
NC(=O)c1cc(-c2ccc(F)cc2)cc(-c2ccncc2)c1N,-0.63,-1.01,-1.24,5.8,5.92,4.55,5.76,0.02,1.09,-0.12,-1.22,-0.69,-5.17,1.11,2.54,4.79,9.72,7.37,8.31,3.66
CN(C)CCOc1ccc(-c2cc(-c3ccc4c(c3)CCC4=NO)c(-c3ccncc3)o2)cc1,0.33,1.53,1.21,1.83,5.45,-1.99,-1.19,0.55,0.18,-0.09,0.08,1.08,0.13,-0.29,-0.04,0.11,6.09,-4.64,-1.24,-2.4
Fc1ccc(-c2c(-c3ccncc3)nc3n2CCS3)cc1,1.79,-0.68,-0.44,4.14,4.63,1.99,3.28,-0.78,0.06,-3.15,-3.85,0.35,0.43,1.37,1.61,5,7.55,5.11,5.89,0.11
Fc1ccc(-c2ncn(CCCN3CCOCC3)c2-c2ccncc2)cc1,2.44,0.57,0.36,1.86,2.09,-0.42,-2.63,-0.06,-0.27,0.24,0.84,-1.36,-2.93,-0.65,-1.42,-2.01,3.56,-2.31,2.48,1.21
